The list is not random: actives were taken first. Their share in the collection is about 9.3%.
Vaccinia Venus – inhibitors of vaccinia virus (Venus reporter); Potency, µM (doses to about 36.5 µM), for inactives: top-dose activity change, negative = inhibition, actives largely listed as inhibitors; Vaccinia virus Venus reporter expression, fluorescence; 330,000 tested, 0.46% active; calls by dose curve; tested in A549 cells; also: potency is read from the fitted curve at half-maximal effect; nearly all actives have a fitted effect of over 30% in size
FMDV inh – blocks foot and mouth disease virus | FMDV antiviral cell-based qHTS | Potency, µM (titrated, usually from 57.9 µM), for inactives: at the highest dose activity change, negative = inhibition, most hits filed as inhibitors | 410,000 tested, 1.2% active; calls by dose curve; tested in HEK293T cells; also: read-out not given here; potency is read from the fitted curve at half-maximal effect; nearly all actives have a fitted effect of over 45% in size
Sm TGR inh – inhibitors of Schistosoma mansoni thioredoxin glutathione reductase | Q962Y6 | purified TGR, DTNB reduction, TNB absorbance 405 nm | Potency, µM (doses to about 114 µM), without a hit: at the top dose activity change, negative = inhibition, actives largely listed as inhibitors | 360,000 tested, 3% active | AID 485364; also: potency is read from the fitted curve at half-maximal effect; nearly all actives have a fitted effect of over 60% in size
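First, TGR (20 nM dispensed) and NADPH were mixed with compound. Second, a 15 min room-temperature incubation followed. Third, further NADPH and then DTNB were added to start the reaction. Finally, TNB absorbance was monitored kinetically.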
HCMV inh – blocks human cytomegalovirus replication; HFF cells, HCMV-luciferase reporter, 72 h; stronger effect = lower value; activity change, negative = inhibition, % at 57.5 µM; 410,000 tested, 4.5% active; AID 1259415; in the data active = activity change below about -60%; inconclusive = no clear call, values can overlap the other calls; inactive = above about -39%
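Luciferase read-out from HCMV-luciferase-infected HFFs (MOI 1 PFU/cell) 72 h post infection at 37C; compounds added after 16 h cell attachment; activity normalized between buffer-only basal and Salinomycin (10uM) inhibitor controls.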
Vaccinia mCherry – vaccinia inhibition (mCherry reporter). Vaccinia virus mCherry reporter infection, fluorescence. Potency, µM (top dose mostly 36.5 µM), without a hit: top-dose activity change, negative = inhibition, most hits filed as inhibitors. AID 720579. 310,000 tested, 0.63% active; calls by dose curve; tested in A549 cells; also: potency is read from the fitted curve at half-maximal effect; nearly all actives have a fitted effect of over 35% in size
HCV inh – inhibitors of hepatitis C virus infection | 340,000 tested, 3.4% active | Huh7.5.1 HCVcc-Cre infection, luciferase reporter, 44 h | Potency, µM (highest dose often 41.8 µM), without a hit: top-dose activity change, negative = inhibition, usual class: inhibitors; also: potency is read from the fitted curve at half-maximal effect
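A cell-based infection assay in which seeded cells (1,000 per well) receive test compound after 4 h, are inoculated with HCVcc-Cre at approximately 0.5 moi, and are incubated 44 h before luminescence detection.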
Numbers without * were called inactive; i = inactive; ? = inconclusive; nt = no result given; [ ] = dose if it differs, or a comment. Unless noted, calls follow the shape of the dose curve; as a rule, active = well fitted curve in the direction sought with a large enough effect; inconclusive = small, poorly fitted or top-dose-only effect, or another doubt; inactive = no such curve, though single readings can be large; an effect the other way counts as inactive or inconclusive. % is scaled to controls: 0 for no effect and ±100 for the full control effect.

SMILES	Vaccinia Venus	FMDV inh	Sm TGR inh	HCMV inh	Vaccinia mCherry	HCV inh
C/C=C/c1ccc(Oc2nnnn2-c2ccc(C(=O)O)cc2)c(OC)c1	nt	-2%	35µM*	-1	nt	8%
CSc1ncccc1C(=O)OCC(=O)N(CC(C)C)C1CCS(=O)(=O)C1 (stereo unspecified)	nt	7%	15%[11.4 µM]	36	nt	14%
CS(=O)(=O)c1ccc(Cl)c(NC(=O)CSc2n[nH]c(N)n2)c1	-2%	-18%	13%	-37	-10%	4%[8.37 µM]
CCN1CCN(CCNC(=O)CCc2c(C)c3c(C)nn(-c4ccccc4)c3n(C)c2=O)CC1	?	-12%	-20%	nt	-3%	16µM*
O=C(NC(=S)Nc1ccc(CN2CCOCC2)cc1)c1ccco1	-2%	31%	32µM*	52	i	6%
COc1cc(NC(=O)c2ccc(Cl)cc2)c(OC)cc1NC(=O)CN1CCCCC1	-29%	-17%	-18%	17	-26%	7.9µM*
CNc1ccc2oc(C[C@H]3O[C@@]4(CC[C@H]3C)O[C@H]([C@H](C)C(=O)c3ccc[nH]3)[C@H](C)C[C@H]4C)nc2c1C(=O)O	2.5µM*	?	-11%	-100*	3.5µM*	2.2µM*
CCCc1cc(C(=O)Nc2ccc(C(=O)c3ccccc3)cc2)n(C)n1	nt	?	15%	-40	nt	16µM*
Cc1cc(C)cc(NC(=O)CCNS(=O)(=O)c2ccc3c(c2)oc(=O)n3C)c1	nt	12%	2%	-6	nt	7%
CC(C)SCCCCOc1ccc2ccccc2c1	nt	58%	21%	42	nt	3%
COc1ccc2ccccc2c1/C=N/NC(=O)c1ccc(C)nc1	nt	23%	25%	33	nt	?
COc1cccc(NC(=O)Nc2ccc3nc(N4CCN(C)CC4)cc(C)c3c2)c1	-21%	7%	-1%	-101*	?	nt
O=S(=O)(CCc1ccncc1)C1Cc2cccc3cccc1c23 (stereo unspecified)	-15%	-11%	35µM*	31	-18%	-26%
Cc1cc(C(=O)NC2CCCc3c2cnn3-c2ccc(C)c(C)c2)n(C)n1 (stereo unspecified)	nt	?	-3%	-99*	nt	8.9µM*
O=C(CCC(=O)Nc1ccc(Br)cc1)N/N=C/c1ccccc1O	?	24%	8%	-66*	5.6µM*	?
CCOC(=O)C1=C(N)Oc2cc(O)ccc2C1c1cccc([N+](=O)[O-])c1 (stereo unspecified)	-26%	20µM*	nt	-69*	-29%	?
COc1ccccc1NC(=S)N(Cc1ccc(C)cc1)Cc1ccccn1	-4%	0%	5%	-8	0%	11%
Cc1ccc(C)c(NC(=O)c2ccc3c(c2)CCN3S(=O)(=O)c2ccccc2)c1	-10%	19%	-5%	-21	-6%	nt
CCC(=O)Nc1cc(C(=O)NCC2CCCN2CC)c(OC)cc1N(C)C (stereo unspecified)	nt	-19%	12%	48	nt	12%
COc1ccccc1NC(=O)c1ccc(NC(=O)COC(=O)CCC2CCCC2)cc1	nt	-17%	-1%	-22	nt	7%
CCOC(=O)C1CCN(C2CCN(C(=O)c3oc4c(C)c(C)ccc4c3C)CC2)CC1	nt	52%	-21%	78	nt	-14%
O=C(Nc1ccn(CCCNCc2ccccc2)c(=O)n1)OCc1ccccc1	?	11%	nt	-14	-20%	0.56µM*
COc1nc(-c2ccncc2)nc2ccccc12	-10%	-18%	11%	28	-17%	?
Cc1ccnc(Nc2nc(-c3ccccc3)cs2)c1	nt	-13%	?	52	nt	?
CCOC(=O)c1ccc(N2C(=O)c3n[nH]c(-c4cccs4)c3C2c2ccc(OCC)cc2)cc1 (stereo unspecified)	?	-28%	5%	-105*	?	nt
SMILES	Vaccinia Venus	FMDV inh	Sm TGR inh	HCMV inh	Vaccinia mCherry	HCV inh
CCCCCNC(=O)C1CCC(Cn2c(=O)c3sccc3n(CC(=O)NCc3cccc(OC)c3OC)c2=O)CC1 (stereo unspecified)	-6%	1%	1%	20	-8%	nt
O=C(OCC(=O)N1CCN(c2ccccc2)CC1)c1ccc2ccccc2n1	nt	0%	45µM*	52	nt	-1%
Nc1ccc2c(c1)N1CCN=C1S2	nt	2%	0%	-35	nt	4%
Cc1nc(C2CCC3C4CCC5=CC(=O)CC[C@]5(C)C4CC[C@]23C)cs1 (stereo partly specified)	nt	nt	-1%	-91*	nt	nt
CCN(c1cccc(C)c1)C1C(=O)c2ccccc2N1C(C)=O (stereo unspecified)	-6%	-15%	22µM*	28	-15%	3%
CCCC[C@@H]1C=C(C(=O)O)[C@H](c2ccc(CC)cc2)N1S(=O)(=O)c1ccc(C)cc1	-8%	-2%	nt	10	i	0.56µM*
CCCc1c(CC)c(=N)c2ccccc2n1C	-23%	?	-3%	-87*	-22%	-4%
Cc1ccc(NC2(C(N)=O)CCCC2)cc1	1%	-6%	nt	-4	?	1%
COc1ccc(S(=O)(=O)c2ccc(O)cc2)cc1	nt	3%	17%	45	nt	15%
O=C(OCc1cc([N+](=O)[O-])cc2c1OCOC2)c1cccnc1SC(F)F	-10%	-16%	-4%	5	-14%	1µM*
Cc1cccc(C(=O)NNC(=O)/C=C/C(=O)O)c1	9%	15%	?	113	i	5%
COc1ccccc1NS(=O)(=O)c1cccc(NC(=O)c2sc3ccccc3c2Cl)c1	-8%	14%	-2%	-68*	-18%	?
CCN1/C(=C2\C(=O)N(C)C(=S)N2c2ccccc2)C=Cc2ccccc21	-18%	-4%	-15%	-11	-27%	?
CC(C)c1ccc(NC(=O)Nc2nc(C(N)C3CCCCC3)cs2)cc1 (stereo unspecified)	?	?	nt	-101*	-27%	nt
COc1cccc(C(=O)Nc2ccc3nc(SCC(=O)N(C)c4ccccc4)sc3c2)c1	?	?	0%	?	?	nt
O=S(=O)(c1ccc(Cl)cc1)N1CCOCC1	-14%	nt	nt	nt	-8%	nt
Cc1ccc(S(=O)(=O)/C(=C/Cl)NC(=O)c2ccccc2)cc1	?	14µM*	40µM*	-66*	?	?
COc1cc(S(N)(=O)=O)c(OC)cc1N	-17%	-23%	12%	-40	-12%	-4%
Cc1c(NC(=O)COC(=O)Cc2ccc(F)cc2)c(=O)n(-c2ccccc2)n1C	4%	7%	0%	-17	-11%	1%
C=CCSc1cc(C)nc2c(-c3ccccc3)cnn12	nt	64%	-13%	195	nt	?
OC(CN1C2=NCCCN2c2ccccc21)c1ccc2c(c1)OCO2 (stereo unspecified)	0%	2%	0%	-32	nt	1%
Cc1ccc(S(=O)(=O)NCCN2CCOCC2)s1	nt	9%	5%	-67*	nt	-5%
